# Source: PubChem BioAssay AID1347426 (Functional Genomics Laboratory (NCATS/FGL), 2020)
# Screen size: about 31,000 sequences; about 1,400 (4.5%) were called active. Many of the other results were omitted from the sample, so actives are more common in it than they were. Unmarked numbers belong to inactive results.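 The calls were made as follows: active = median seed-adjusted z-score above 1 or below -1; inactive = the rest.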
# Test: Novel Modifiers of Survival Motor Neuron (SMN) Protein: Gene Identification via Genome-wide siRNA Screen;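 also: luminescence tracks full-length SMN protein made from the SMN2 reporter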
# Settings: HEK293T SMN2-luciferase reporter, siRNA knockdown, 72 h; actives lie on both sides
# Summary of the method: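 Each of three siRNAs per gene is reverse-transfected (1 pmol) into reporter HEK293T cells whose luciferase output tracks SMN protein level. After 72 h culture, ONE-Glo luminescence is control-normalized, log10-transformed and MAD-standardized; Common Seed Analysis deprioritizes seed-driven hits.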
row,Sequence,median seed-adjusted z-score
1,GCAGCACGAAGGAUACUGATT against ABCA4,-1.09 (active)
2,GCAUUGGGAUGUACUUGUATT against LRP12,0.416
3,GACUGACCAUACUGAUAUUTT against NPY5R,0.213
4,GCAUAAAUGAAAUCUCGGATT against ZMYND8,-0.065
5,CAGCUGUACCGAUUAAGCATT against MEP1A,0.209
6,CACUAAGAGAAAAUCUGAATT against GALNT13,-0.0149
7,CCUCUUACACUUUUCCGAATT against PECI,-0.0254
8,GGAUCUAUAGUGAUUGUCATT against TFRC,0.019
9,UCGUGGACCUGGUCUGUUATT against OGDHL,-0.0878
10,CCACUGCAACUGUAAUUCUTT against PROCA1,-0.502
11,CGUUCCUAAGCUACAAGAATT against TMPRSS9,0.106
12,UGAGAAUUGUGGAUCCGGATT against CSTF2,0.586
13,CGUGCACAGAUAUUACGCATT against FIGNL1,-0.408
14,CCCACUACAGAAGACUUAUTT against SLC4A1,-0.861
15,GUGUAAAACUUGUCAGCGATT against WT1,0.236
16,CGCUCCUUGUCAAAAGAAATT against KCNS3,0.103
17,CCAUCGUCAACAUACGGAATT against TRIT1,0.794
18,CCUUCAAGGUCAACGUGUATT against KCNH3,-0.509
19,GGACAGAGCAAAAACUUCUTT against DYRK4,-0.824
20,GAAGAUAUGCAACAGCCUATT against UNC5B,-0.0207
21,GAUUUUAGCACUACAACAATT against ZNF664,1.08 (active)
22,CCUCUUCCACCGCUACUUCTT against TREX2,-0.918

row,Sequence,median seed-adjusted z-score
1,GCAUGCAGAUGUUCGGCAATT against CACNA1F,0.22
2,CCUUGCUUGUGAGAGCAGATT against NPAS1,-0.386
3,GAAUCUACAGGAAACGAGATT against SETD8,-1.52 (active)
4,CCAUUAUGAUCGUAAGGCATT against GCNT4,-0.0629
5,GAAACUAUAUCCACAUCAATT against GIPR,0.475
6,CAGUCGACCAGUACAUCAATT against PMS1,0.0538
7,GGAACACCCGUUUAACAAATT against ASH2L,-0.464
8,GGGUCAUUCUAUGGGCAAATT against OGFOD2,0.493
9,GGCGCACGCUUUUCUCUAATT against ACTR1A,1.28 (active)
10,UUAUCACAGAGCAACCUAATT against NUBPL,0.105
11,AGGAGAUCGUCGUCACUGATT against NNMT,-0.095
12,CGAGAUAACUACUGCCGAUTT against PCOLCE2,-1.15 (active)
13,GACGACUUCUUGAACAGAATT against ZNF207,-3.1 (active)
14,GGAUCUUCAAAGUCACGAATT against CACNA1B,0.0963
15,CAGAAUCAGCUGGAAGAAATT against BAIAP2,-0.0497
16,CAGUAUCUAUUCACAAUGATT against TRNT1,0.142
17,GCCUAAACAGUGACCGAUUTT against BDH1,-0.0253
18,GAAGGGUUAUCGUCGGGAATT against SLC6A6,0.0448
19,GCCUAUUCAUCGGAAGGUATT against SENP2,0
20,GGUUUUUCAAGUACGAAAATT against RPS6KB1,1.4 (active)
21,GCAGAAUAACCUCCAGUAUTT against SLC35A2,1.06 (active)
22,GGACUCAGGUCUCAUGUGATT against KRTAP5-7,-0.279

row,Sequence,median seed-adjusted z-score
1,CAAAGGGCUAAGUUCUAAATT against TBC1D5,0.38
2,CGACUACAUGUUCAAGAUUTT against RAB3A,-0.0787
3,CCACUAGCUGAUUACUAUATT against MED6,-2.15 (active)
4,GACCUGUCACAGAACCAGATT against VASN,0.213
5,GAAAAUGACGGUUAUAAGATT against PMM2,0.448
6,CAAACUUCCCGAUAGAGAATT against CTDP1,-2.29 (active)
7,GCUUUCGUCAAGUCAAAGATT against TIRAP,-0.431
8,CCGUAUGUUUUGCUGCAAATT against ABCC4,-1.66 (active)
9,CGACCGCACCUGGAAUGAATT against PLA2G4D,-0.233
10,GCAGGUCACGGUUGAUGUATT against FANCA,0.418
11,CAGUGAGAGUUUCAUCUUUTT against PKD1L2,-1.17 (active)
12,GGUGGAGACAUUUACAUCUTT against CREB3L1,0.708
13,GAAUCCUCAAUGUGGAUGATT against HPCA,0.12
14,CCUUAGUUCUUCCUCGGAATT against PARP12,-0.287
15,GCACCGUCUAUGUCACCAUTT against GAL3ST3,-0.54
16,AGAUCGAGCCGGACAUGAUTT against NACC1,1.59 (active)
17,GUCUUUAGCUGACCUGAAUTT against DMD,-0.626
18,CUAUCCACCAUACAUUUCATT against NTM,0
19,GGUAAAGAAUUCUCCGGAATT against FUS,0.92
20,AGCUCACGCUGUGCAUGUGTT against TREX2,-0.918
21,GCUUGCACUUAAUCUCACATT against LAMB2,1.12 (active)
22,CGAAGACUGUCUGAGACAATT against GPR52,-1.17 (active)

row,Sequence,median seed-adjusted z-score
1,GAUAGGAUGUGACAAUGAATT against ING2,0.126
2,GAAGUUUGACCAUGACUUUTT against ACCN5,0.227
3,GCAAUGCCCUCUAUCAAUATT against IP6K1,-0.317
4,CACGAGCUAAAGUAAAAUATT against EGLN1,2.05 (active)
5,CCUCAACUCGUGAAGAAGATT against GPRC5A,-0.56
6,GAGACCUAAUGUUUCAUAUTT against PRKCI,0.386
7,GGAAAUUGCUUACAGGAAATT against ARSJ,-0.0978
8,GUCUUAGAAUGAGUAGCAATT against KCNMA1,0
9,GACUAUCUUUUUAGGCAAATT against BRIP1,0.312
10,GGGAAGGUGUUACAGGCUATT against FAM62A,-0.34
11,ACAUCGCCCUCAAACGGGATT against ACTL7A,1.1 (active)
12,GGAUCUACGUGUACGUCAATT against LPAR3,-0.3
13,GCAACGUGAUCAAAGGUAUTT against GNA13,0
14,GGUCUGAAACUCUACUAUATT against SHPRH,0.169
15,GAAAUGUACCCUCCAGAAATT against CCNB1,0.163
16,GGUUUGAGCUUACUCUUCATT against ACCN5,0.227
17,GUGUGGACUUGGAACAAUATT against THUMPD2,-0.129
18,GGUUAGACAUCAGUCCUUUTT against DHX15,1.36 (active)
19,CCUCCAUGUCCAACCCAUATT against FOSL2,-0.372
20,GCAAGAUCUCUAUUGGUAUTT against ABCC4,-1.66 (active)
21,GGAUUGAAGGUGUUCACUATT against PZP,-0.878
22,GGAAUACCUUAUUGAUGUATT against CST8,-0.0126

row,Sequence,median seed-adjusted z-score
1,CGAGCUACAGGAACAUCUUTT against LSS,-0.302
2,GAAUGAUUUUCCAAAUGGATT against SLC25A21,-0.219
3,GCGAAGUGUUCAGACCAAATT against HEATR1,-0.115
4,CUUUGACAGUGUUCGUGAATT against SGOL2,0.114
5,ACAAUAAGCUGGACCUCUATT against TLR9,-0.0834
6,CAUUGGUUUUGAUGAGUAUTT against SNRPE,-2.77 (active)
7,GGAAAGUCCUGUUUGAUCATT against RHBDL3,0.56
8,AGCUUAUGCAUUUGGCAAATT against APBA3,-0.119
9,GGCCUUACCCUAAAUCGAATT against RARB,0.409
10,GAGAAGGCCUAUUCAGACATT against ZBTB7C,0.447
11,GGAUGGAACUUUACCCUCATT against MKL2,-0.863
12,GGAGUUUGUUUGCAAGUAUTT against RREB1,-0.414
13,CCGUCACAGUAGAGACUAUTT against LRRC4C,-0.122
14,GGGUACCGAGGAUCGCUUUTT against LAMA5,0.229
15,GGCUCGCUUUGAAAAGCUATT against LIN7A,-1.39 (active)
16,CCACAUUGGUUACCACUAATT against ITGAV,1.17 (active)
17,CGAACUGCUUUAUGACCUATT against KIF20A,0.906
18,GCCUCUUGCUAGGCAUAGCTT against CLDN15,0.973
19,GGAUUGAGGUGGAGAUGGATT against MCM5,0.126
20,CGACAAGAUCAAAUACCCATT against LZTR1,0.293
